# hNpr1 antagonist = antagonists of human natriuretic peptide receptor Npr1; P16066; Potency, µM (highest dose often 46.3 µM), actives largely listed as inhibitors; HEK293 hNpr1 GloSensor cGMP, ANP-stimulated luminescence; 76,000 tested, 1.6% active; calls by dose curve; also: nearly all actives have a fitted effect of over 60% in size
# Target sequence (P16066 whole entry, looked up): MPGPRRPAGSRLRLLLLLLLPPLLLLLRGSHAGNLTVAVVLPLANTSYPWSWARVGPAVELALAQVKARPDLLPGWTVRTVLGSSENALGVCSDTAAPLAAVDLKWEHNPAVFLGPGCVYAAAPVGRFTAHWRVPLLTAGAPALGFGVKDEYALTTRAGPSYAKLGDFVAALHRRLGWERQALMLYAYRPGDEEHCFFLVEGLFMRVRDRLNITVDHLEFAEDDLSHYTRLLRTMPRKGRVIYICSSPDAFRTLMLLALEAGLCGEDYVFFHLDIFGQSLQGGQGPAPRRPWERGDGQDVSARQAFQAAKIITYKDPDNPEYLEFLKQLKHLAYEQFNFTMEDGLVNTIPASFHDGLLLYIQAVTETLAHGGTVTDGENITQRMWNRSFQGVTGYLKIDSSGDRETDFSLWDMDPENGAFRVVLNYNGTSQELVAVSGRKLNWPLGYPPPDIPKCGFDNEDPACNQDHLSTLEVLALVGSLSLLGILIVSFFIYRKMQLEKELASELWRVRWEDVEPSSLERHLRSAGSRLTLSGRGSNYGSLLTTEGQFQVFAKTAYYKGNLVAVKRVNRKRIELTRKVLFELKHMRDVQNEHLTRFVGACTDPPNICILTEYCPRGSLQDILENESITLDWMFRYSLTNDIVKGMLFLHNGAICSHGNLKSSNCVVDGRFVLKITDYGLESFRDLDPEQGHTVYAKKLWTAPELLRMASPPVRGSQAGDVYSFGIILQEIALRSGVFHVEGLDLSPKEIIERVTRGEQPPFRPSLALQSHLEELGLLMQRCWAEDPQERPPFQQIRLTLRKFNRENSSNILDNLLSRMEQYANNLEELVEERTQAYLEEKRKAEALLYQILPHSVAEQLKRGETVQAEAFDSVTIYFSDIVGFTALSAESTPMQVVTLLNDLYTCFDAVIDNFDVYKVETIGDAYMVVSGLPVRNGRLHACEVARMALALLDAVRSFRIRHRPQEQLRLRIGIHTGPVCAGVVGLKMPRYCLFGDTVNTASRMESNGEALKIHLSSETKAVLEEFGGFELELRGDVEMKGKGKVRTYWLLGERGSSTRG
#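 HEK293 cells stably expressing human Npr1 and cGMP GloSensor pGS-40F, loaded 2 h with 2% GloSensor reagent, given compound 30 min at room temperature. Luminescence read before and 20 min after 0.1 nM hNppA.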
# HEK cytotox = cytotoxic compounds in HEK 293 cells | HEK 293 viability, ATP luminescence (CellTiter-Glo), 48-72 h | 94,000 tested, 6.6% active | Potency, µM (series often up to 115 µM), usual class: inhibitors; also: nearly all actives have a fitted effect of over 60% in size
#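 Read-out: CellTiter-Glo ATP luminescence. Cells: HEK 293, 250 cells/well. Exposure: 48 or 72 hr, 37 degree Celsius.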
# Luciferase inh = Photinus pyralis luciferase inhibition. P08659. purified P. pyralis luciferase, luminescence, biochemical. Potency, µM (series often up to 115 µM), hits mostly inhibitors. 76,000 tested, 2.5% active. AID 1347043; also: nearly all actives have a fitted effect of over 65% in size
#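 Cell-free enzyme assay, 10nM P. pyralis luciferase, luciferin and ATP each at 10uM. Inhibition profiled over a 6-point titration, read as luminescence.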
# 3T3 cytotox = NIH 3T3 cell cytotoxicity. 94,000 tested, 4.3% active. NIH 3T3 viability, CellTiter-Glo ATP luminescence, 48-72 h. Potency, µM (doses to about 96.7 µM), actives largely listed as inhibitors; also: nearly all actives have a fitted effect of over 55% in size
#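 Viability of NIH 3T3 cells after 48 or 72 hr compound treatment at 37 °C was assessed by CellTiter-Glo, with luminescence imaged following a 10 min room-temperature step.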
# A number is an active result; i = inactive; ? = inconclusive; nt = not tested or not shown. Rows were chosen to be rich in hits. Some 11% of all compounds tested hit in one or more screens of this group. Unless noted, calls follow the shape of the dose curve; as a rule, active = well fitted curve in the direction sought with a large enough effect; inconclusive = small, poorly fitted or top-dose-only effect, or another doubt; inactive = no such curve, though single readings can be large; an effect the other way counts as inactive or inconclusive.
SMILES,hNpr1 antagonist,HEK cytotox,Luciferase inh,3T3 cytotox
O=C1c2cc(N3CCOCC3)nc(-c3cccc(F)c3)c2CN1CC1CC1,i,112µM,i,?
COc1ccc(-c2cccc(C(=O)NCC3CC3)c2)nn1,nt,i,nt,?
COc1ccccc1C(=O)N1CCCn2nc(C)c(-c3ccccc3-c3ccccc3)c21,i,89.1µM,i,?
Cc1nc(N(C)C2CCCCC2)ncc1C(C)NC(=O)C1(CO)CC1 (centres undefined),i,?,i,i
CCCc1ccc(CN2CCCC(O)(CN(C)C)C2)o1 (centres undefined),i,i,i,i
CNC(=O)CCn1ncc2cc(OCc3ccccc3-c3cnn(C)c3)ccc21,i,?,i,?
CC(C)N1C[C@H](Oc2ccccc2)[C@@H]1C1CCN(C(=O)c2ccccn2)CC1,nt,i,nt,i
COc1ccc(OC)c(-c2noc(Nc3cccc(F)c3)n2)c1,i,?,i,i
Cc1noc(C)c1-c1cc2cc(CO)oc2c(NCCN2CCOCC2)n1,i,?,i,?
COc1ccc(C(=O)NC2CCN(Cc3ccc(-c4ccccc4OC)cc3)C2)cc1 (centres undefined),nt,?,nt,22µM
O=C(NCC1CC1)C1CCCCN1Cc1ccc(-c2cccs2)cc1 (centres undefined),nt,?,nt,17.8µM
O=C1CC(c2noc(Cc3ccc(Cl)cc3)n2)CN1C1CCCCC1 (centres undefined),i,70.8µM,i,?
COCCO[C@H]1C(=O)N(C2CCN(C(=O)c3ccc(C#N)cc3)CC2)[C@H]1c1ccncc1,nt,i,nt,i
COc1ccc(-c2cccc(C(=O)NCc3ccc(F)cc3)c2)nn1,nt,89µM,nt,?
Cc1cnc(C2CC2)n1C1CCCN(C(=O)c2nn(C)c3ccccc23)C1 (centres undefined),i,?,i,?
COC(=O)CNC(=O)CNC(=O)c1cccc(-c2ccsc2)c1,nt,i,nt,i
Cc1ccc(Nc2ccnc(N3CCC(NC(=O)c4ccc(Cl)cc4)CC3)n2)cc1,nt,22µM,nt,32µM
CC1=C[C@@H](CN2CCOCC2)[C@H](C(C)C)C[C@H]1Cc1nnc(-c2ccccc2F)o1,i,89µM,i,?
CNC(=O)c1cc(C)nc2onc(C3CCCN(C(=O)Cc4ccccc4)C3)c12 (centres undefined),nt,i,nt,i
Cc1noc(C)c1CCNC(=O)CN1C(=O)C(Oc2ccc(F)cc2)C12CCCCC2 (centres undefined),nt,?,nt,i
Clc1ccc(CN2CCC[C@H]2c2nc(-c3ccc(N4CCOCC4)nc3)no2)cc1,?,63µM,?,?
COc1ccc(N2CCN(C(=O)c3cc4c(s3)CN(C3CCCC3)C4)CC2)cc1,i,i,i,i
O=C(C1CCCN1C(=O)c1cccc(-c2ccccn2)c1)N1CCN(Cc2ccccc2)CC1 (centres undefined),nt,i,nt,i
COc1ccccc1-c1ccc(C(=O)N2CCC(C(=O)NCCCc3ccccc3)CC2)cc1,nt,79µM,nt,?
COc1ccccc1-c1cccc(CN2CCCC(C(=O)N3CCN(c4ncccn4)CC3)C2)c1 (centres undefined),nt,15.8µM,nt,?
SMILES,hNpr1 antagonist,HEK cytotox,Luciferase inh,3T3 cytotox
CN1CCC(NC(=O)c2cccc3c2CCN3C(=O)C2CC2)CC1,i,i,i,i
Cc1noc(C)c1-c1ncc2c(n1)OCCN(Cc1ccccc1)C2=O,i,i,i,?
Cc1noc(C)c1-c1cc(-c2ccncc2)cn2cncc12,i,?,i,?
Cc1noc(C)c1-c1cc(-c2ccc3c(c2)C(=O)NC3)cn2cncc12,i,i,i,13µM
O=C(COc1ccccc1)NC[C@H]1COCc2nc3cc(F)ccc3n21,?,79µM,i,?
COc1cccc(CN2CCc3c(cc(C(=O)Nc4cc(OC)cc(OC)c4)n3C)C2)c1,i,?,?,?
Cc1ccc(NC(=O)N2CCC(CCNC(=O)c3ccco3)CC2)cc1F,i,i,i,?
CN(C)Cc1cn([C@H]2CO[C@H]3[C@@H]2OC[C@H]3OC(=O)Nc2ccc(C(C)(C)C)cc2)nn1,i,?,70.8µM,?
CC(C)CCNC(=O)N1CCCC(c2noc(COc3ccccc3)n2)C1 (centres undefined),i,?,i,?
O=C1CC2(CCN(C(=O)C3CCCN(C(=O)c4ccccc4F)C3)CC2)Oc2ccccc2N1 (centres undefined),nt,?,nt,i
CCOCC1(C)COc2ccc(C(=O)NCCc3ccccc3)cc2N1 (centres undefined),i,?,22µM,?
O=C(Cc1ccccc1F)N1CCCC(Cc2nncn2Cc2ccccc2)C1 (centres undefined),nt,i,nt,i
CCCS(=O)(=O)N1CC(CNC(C)=O)C2(CCCCC2)C1 (centres undefined),nt,i,nt,i
COc1ccc(C(=O)NC2CCCc3c2[nH]c2ccccc32)cc1OC (centres undefined),i,44.7µM,i,?
COc1ccccc1-c1nc(-c2c(C)noc2C)cc2[nH]c(C)cc12,i,?,i,25µM
COc1ccccc1CNC(=O)C1CCCN1c1nccc(Nc2ccccc2F)n1 (centres undefined),nt,40µM,nt,?
COC[C@@H]1[C@H](C(=O)NCCc2c[nH]c3ccc(OC)cc23)CCC(=O)N1C,nt,i,nt,i
Cc1ccc(C2Cn3nnc(C(=O)N4CCN(C(=O)Cc5ccc(Cl)cc5)CC4)c3CO2)cc1 (centres undefined),i,i,i,i
Cc1cccc(OCC(=O)NCCn2ccn3nc(-c4ccc(C)cc4C)cc3c2=O)c1,i,?,?,?
Cn1cc(CN2CCOc3cc([S+](=O)([O-])Nc4cccnc4)ccc3C2)cn1,i,i,i,100µM
CN(CCc1ccccn1)[C@@H]1[C@H](O)[C@H](CO)O[C@@H]1CN(Cc1ccc(F)cc1)Cc1ccc(F)cc1,i,35µM,i,50µM
COc1ccc(CN2CCC3(CC2)OC(=O)N(Cc2ccccc2C#N)C3(C)c2ccccc2)cc1O (centres undefined),i,45µM,i,?
O=C(Nc1cccc(C(F)(F)F)c1)c1cnc2c(c1)N(Cc1ccccc1)CCC2,i,63µM,i,32µM
COc1cc(Cl)c(C)cc1NC(=O)CN1C(=O)NC(c2ccc(Cl)cc2)C2=C1COC2=O (centres undefined),i,16µM,i,18µM
CCOC(=O)C1CCN(C(=O)CC(c2ccc(Cl)cc2)c2cn(C)c3ccccc23)CC1 (centres undefined),i,?,i,?
SMILES,hNpr1 antagonist,HEK cytotox,Luciferase inh,3T3 cytotox
COc1ccc(Cn2c3c(c(=O)n2Cc2ccccc2)CCN(CC2CCOC2)C3)cc1 (centres undefined),i,i,i,28µM
O=c1n(-c2ccc([N+](=O)[O-])cc2)nc2n1CCN(Cc1ccc(F)cc1)C2,?,35µM,i,?
COC(=O)[C@@H]1Cc2c([nH]c3ccccc23)[C@H]2C[C@H](NC[C@H]3CCCO3)C[C@@H](c3ccccc3F)N21,i,?,i,35.5µM
COCCCn1c(=O)c(C(=O)N2CCN(C(=O)Nc3ccccc3)CC2)nc2cccnc21,nt,i,nt,i
CN1CC2(CCN(C3CCCC3)CC2)CC1C(=O)N1CCOCC1 (centres undefined),nt,i,nt,i
FC(F)(F)c1ccc(CN2CC[C@H](c3nc4ccccc4[nH]3)C2)cc1,?,35µM,i,28µM
O=C(Nc1ccc(OC(F)(F)F)cc1)N1CCOC[C@H](Oc2ccccc2)C1,?,56.2µM,i,31.6µM

# Bioassay records as filed in PubChem.
